Common to all, as to experiment: cell viability (% of vehicle); higher = less cytotoxic
What all share (details): 10 µM; 72 h

Experiment [1] concerns HCI01 (cells of a triple-negative basal-like breast cancer xenograft).
Experiment [2] has as its system HCI03 (cells of an ER-positive luminal breast cancer xenograft).
Experiment [3] deals with HCI09 (cells of a triple-negative luminal androgen receptor type breast cancer xenograft).
Experiment [4] concerns HCI11 (cells of an ER-positive luminal breast cancer xenograft).
Experiment [5] deals with HCI13 (cells of an ER-positive luminal breast cancer xenograft).
Experiment [6] relates to HCI16 (cells of a triple-negative basal-like breast cancer xenograft).
Experiment [7] concerns UCD52 (cells of a triple-negative basal-like breast cancer xenograft).
Experiment [8] deals with WHIM2 (cells of a triple-negative basal-like breast cancer xenograft).
Experiment [9] has as its system WHIM30 (cells of a triple-negative basal-like breast cancer xenograft).

Molecules are shown by their SMILES. Structures can show the parent of a compound that is named as a salt. ± gives the standard deviation of the averaged measurements.

Data on 7 molecules can be found in the supplement of paper PMC6992640.
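Also: PDX cells carrying CMV promoter-driven luciferase, viability read as total photon flux per second by IVIS imaging following D-luciferin, vehicle control 0.1% DMSO.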

Take `C#CC1(OC(C)=O)CCC2C3CCC4=CC(OC(C)=O)CCC4C3CCC21C` (configuration not stated) [Ethynodiol diacetate]: the cell viability turned out to be 136 ± 22 in experiment [1]; 118 in [2]; 86.3 ± 5.5 in experiment [3]; 73.4 in experiment [4]; 142 ± 16 in experiment [5]; 136 in experiment [6]. The results for the cell viability in experiment [7], in experiment [8] and in [9] were 84.9 ± 5.6, 107 ± 17 and 112 ± 16, respectively.
With `Cc1ccsc1C(=CCCN1CCC[C@@H](C(=O)O)C1)c1sccc1C` [Tiagabine hydrochloride], the cell viability in experiment [1] came to 100 ± 1.8; in [2], 93.2; in [3], 90.8 ± 14; in [4] it was 86.4; in experiment [5], 96.1 ± 6.3; in [6], 95.6. In addition, the cell viability in experiment [7] came to 97.2 ± 14; in [8], 109 ± 34; in experiment [9] it was 105 ± 2.
As to `Cc1cc(C2CCCCC2)n(O)c(=O)c1.NCCO` [Ciclopirox ethanolamine], the cell viability in experiment [1] worked out at 113 ± 52; in experiment [2], 60.3; in [3], 31.7 ± 9.4; in experiment [4], 69.4; in [5], 59.3 ± 3.2; in experiment [6] it was 123. Moreover, the cell viability turned out to be 63.4 ± 8.2 in [7] and 86.4 ± 7 in experiment [9].
As for `CC(=O)[N-]S(=O)(=O)c1ccc(N)cc1.[Na+]` [Sulfacetamide Sodium], the cell viability in [1] came out at 98.2 ± 1.3; in experiment [2] it was 86.1; in experiment [3] it was 87.3 ± 15; in experiment [4], 104; in experiment [5], 96.8 ± 5.9; in experiment [6] it was 79.7. In addition, the values for the cell viability in experiment [7], in experiment [8] and in [9] were 72.9 ± 1.1, 85.757 ± 0.01 and 109 ± 3.1, respectively.
Take `C=CCNC(N)=S` [Allylthiourea]: the cell viability in experiment [1] is 96.4 ± 7.7; in experiment [2], 118; in experiment [3] it was 94.1 ± 19; in [4] it was 97.4; in experiment [5] it was 64.8 ± 14; in [6] it was 107. For the same molecule, the cell viability in experiment [7] was 129 ± 35; in [8], 108 ± 35; in experiment [9] it was 130 ± 8.
Turning to `CN(C)CCCOc1nn(Cc2ccccc2)c2ccccc12.Cl` [Benzydamine HCl], the cell viability in experiment [1] was 171 ± 76; in [2] it was 85.4; in experiment [3], 79 ± 16; in experiment [4], 104; in experiment [5], 66.2 ± 11; in experiment [6], 163. Also, the cell viability in experiment [7] was 100.3 ± 0.44; in [8] it was 116 ± 6.4; in experiment [9], 123 ± 18.
On to `Cn1cnc([N+](=O)[O-])c1Sc1ncnc2nc[nH]c12` [Azathioprine], for which the cell viability in experiment [1] came to 98.2 ± 32; in [2], 119; in [3], 106 ± 26; in experiment [4], 87; in experiment [5] it was 65 ± 8.7; in experiment [6] it was 151. For the same molecule, the results for the cell viability in experiment [7], in experiment [8] and in [9] were 129 ± 18, 71.1 ± 10 and 110 ± 8.8, respectively.
